From the supplement of paper PMC6555819

How the values were obtained:
Experiment in all cases: PBM binding z-score (relative to random genomic background probes); higher = stronger binding; sequences stand for … in GC…GCGATTGACAGCGTAGAATGAAGG
[1] = tested on: RARb homodimer (NR concentration 270 nM)
Summary of the method: (§1)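 Each nuclear receptor dimer, without ligand, was incubated for 1 h on custom Agilent 4×180K protein-binding microarrays. Binding was detected with antibodies against each partner (one per run), and scanned fluorescence was regression-normalized. The binding z-scores are referenced to random human genomic background probes.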

[2] = tested on: RARg:RXRa (NR concentration 270 nM, RXRa partner concentration 90 nM)
Summary of the method: as §1

[3] = tested on: RARg homodimer (NR concentration 270 nM)
Summary of the method: as §1

[4] = tested on: RXRa DBDmut IVT, anti-RXR (DBD mutation: RXRa K156A/R161A, NR concentration 90 nM)
Summary of the method: as §1

[5] = tested on: RXRa homodimer (NR concentration 180 nM)
Summary of the method: as §1

[6] = tested on: THRa:RXRa (NR concentration 90 nM, RXRa partner concentration 90 nM)
Summary of the method: as §1

[7] = tested on: THRa homodimer (NR concentration 90 nM)
Summary of the method: as §1

[8] = tested on: VDR homodimer (NR concentration 270 nM)
Summary of the method: as §1

Sequence	PBM binding z-score [1]	PBM binding z-score [2]	PBM binding z-score [3]	PBM binding z-score [4]	PBM binding z-score [5]	PBM binding z-score [6]	PBM binding z-score [7]	PBM binding z-score [8]
GCAGATAGGTGAAACGCAGGTAACTCAGGGTGGC	0.000492	0.873	0.288	-0.635	0.592	1.32	-0.559	-0.593
ATCTCTAGGTATAAGTTCAGTGAATCCCGAGGAT	1.42	1.17	1.31	0.993	0.674	0.824	0.567	2.79
ACAGACAGGTGAGGAAGGTAACTCAGGCTATCAT	0.672	0.425	0.577	-0.639	0.267	0.957	0.208	-0.55
AGAACGAGGTTATTAAGATCAGGGAATTGCGGTC	0.861	0.912	0.734	1.68	1.82	1.65	0.227	1.33
TCATATAGGTAATACAGTTGAAAGTCGGCATCTA	0.353	0.792	0.493	1.96	1.26	0.327	0.576	0.467
AGCGAAAGGTCGACGAGGTGAGTATACACCGTTT	2.99	4.23	4.03	0.801	4.4	3.75	0.716	0.753
CAAACTAGCTCACCGGAAGGTCAAAGTCCGCATG	3.98	3.23	2.5	0.916	3.25	2.67	1.55	2.17
CAAACTAGGTGAAGGTCAAAGTCGGTTTGTGCCA	3.92	4.07	4.37	1.5	4.34	3.14	0.696	2.23
ACAGACAGGTGAGTGAAGGTAACCCAGCTGGACG	0.564	0.107	0.469	-0.852	0.562	1.63	0.00911	-0.164
ATCTCTGGGTAACAAGTTCAGTGAAAGAGAGGAC	1.8	1.39	1.59	0.883	0.958	1.21	1.06	2.71
CCAGACAGGTGAAAGGTAACTCAATCTGGTACGC	1.19	1.48	0.946	0.203	2.39	1.1	0.0708	-0.0474
GCTATTAGTTGAAAGGGCACCCGAATGATTCTCG	1.78	1.18	1.03	1.06	1.43	0.64	0.229	0.843
GCGACTGGGGCAAAGCAGTTTACCATAAGGTTGG	0.187	0.073	0.187	0.0079	-0.0226	0.718	-0.284	-0.185
AGTCAAAGTTCAGGACGGGGTAACGTAAAGCACG	3.27	5.09	4.51	2.98	3.43	3.8	1.55	2.58
CCTCGGAGGAAAACAGGAGGTCAGAGCTGCCAGA	2.81	1.32	1.3	-0.428	1.63	2.06	0.595	0.405
TGTCAAATTTCAAAGGTAACGTAAGTATCCACAC	0.519	0.768	0.628	-0.231	0.652	1.27	-0.123	-0.127
CCGACTCGGGCATAAGGTTACCATAAGCCAGCCC	1.44	1.47	0.909	-0.288	0.905	2.09	0.96	-0.223
ATCTCTAGGTAAGACTCTGTTCAGTGAAGAACGC	0.515	-0.0818	0.134	0.365	0.0121	0.57	0.576	-0.00157
CAAACTAGGTCACGAAAGGTCACAGTCGAATGAC	6.08	7.72	8.69	2.05	7.64	5.11	3.05	2.77

Sequence	PBM binding z-score [1]	PBM binding z-score [2]	PBM binding z-score [3]	PBM binding z-score [4]	PBM binding z-score [5]	PBM binding z-score [6]	PBM binding z-score [7]	PBM binding z-score [8]
ACTTACGGGTCAACGAGGTTATAACACGCGTATA	3.71	5.74	5.07	3.22	6.33	4.34	1.32	4.13
TAGCCTTGGTCATTCAGGGGCCAGTATAGAAAGC	1.09	2.02	0.792	-0.76	0.416	0.75	-0.852	-0.456
AATAGCAGGCCAAGGGTCACTCAAGATTAGTCCG	3.86	4.1	3.92	0.264	4.46	2.8	0.187	1.06
GCAGACAGGTGATACGCAGGTAACTCAGGGTGGC	-0.38	-0.066	-0.0165	-0.589	0.293	0.561	-0.509	-0.5
GCTGCTAGGACAACTGATGGTCAGCTAAAGCTCG	0.137	-0.166	0.37	-0.0279	-0.722	0.434	-0.447	-1.49
GCTATAAGTTGAAAGGGCAACCGAATGATTCTCG	2.13	2.28	1.81	1.24	2.42	1.16	-0.205	0.188
CCTGCTGGGTCATGGTCAGCTAATCTACAGTATG	2.6	3.56	3.65	0.81	2.88	2.04	0.0617	-0.0341
CGTACTGGGCCATCAGGTCATTGATATCAACGTT	2.7	2.08	2.17	0.587	1.44	3.17	3.18	1.98
ATCGTAAGGTCGAGGTGAGTATAGAGAAAGGGAA	2.13	3	3.23	1.49	2.55	3.43	2.18	0.892
CAGCCTAGGTCAGGGCCAGTAGAGGAGGAACGTT	2.31	2.91	3.9	-0.543	1.35	1.88	0.411	0.169
CTCGAAAGGTCGTGCTAAGGTGAGTATACCAAAC	3.37	6.03	4.31	2.01	5.25	4.61	1.79	1.29
AGTCCAAGTTCAGGACGAGGTAACGTAAAGCACG	1.71	2.68	2.35	3.51	1.3	3.44	1.65	2.91
CGAACTAGGTCATCCAGGCCAGTGAATACATTGA	3.18	4	4.59	2.18	2.85	3.23	1.19	1.33
TCTTGTAGCTCAACAGGAGGTTAAGAAAGATCGA	-0.0225	0.173	0.0214	-0.206	0.559	0.491	-1.06	-0.327
GCGTCTGGGGCATCAGCAGGTTACCATAACTTAA	0.953	0.859	0.544	0.254	0.243	1.06	-0.103	-0.379
TAGCCTAGGTCATTCGGGCCAGTATAGTGTCGGC	3.25	3.72	4.17	1.79	3.07	3.16	1.11	1.49
TCGAGTAGGTTACCAATGGGGAATTCAGCTTTCT	-0.273	0.258	-0.0594	0.599	0.509	-0.0396	-1.08	-0.782
TCGAGTAGGTTAGTCGGGGCATTCTGCCAACATA	0.157	-0.242	-0.393	0.374	-0.128	0.983	-0.375	0.287
TTTTGTAGATCAAAGGTTAAGAAAGCCGAAGCCT	1.49	1.74	0.912	-0.536	3.39	1.3	-0.617	-0.0263

Sequence	PBM binding z-score [1]	PBM binding z-score [2]	PBM binding z-score [3]	PBM binding z-score [4]	PBM binding z-score [5]	PBM binding z-score [6]	PBM binding z-score [7]	PBM binding z-score [8]
AGTCAAAGTTAATCTAGGTAACGTAAGATATGCT	-0.203	0.152	0.434	-0.168	0.0123	2.91	0.311	-0.189
TCGAGGAGGTTAGGGGCATTCAGAATGGCGTCGA	1.36	0.847	0.702	0.518	1.22	1.34	0.547	1.07
CTCGATAGGTCGGTTGAGGTGAGTATACGGATAA	1.02	0.724	1.15	-0.0462	0.554	4.73	1.19	0.0696
CCTTACGAGTCACTCCAGGTTATAGCATCGGAGT	0.938	0.686	0.863	0.584	0.475	3.69	1.07	0.838
CTACCAAGGTGAACAAGGTCGTAGATTACTATTC	1.98	2	1.6	0.741	2.24	3.24	1.88	1.72
GCTATTTGTTGAAAGGGCAACCGAATGATTCTCG	2.2	1.01	1.26	1.28	0.98	0.638	0.181	0.657
CCTACTGGGCCACGAACGGTCATTGATTCAGTGA	1.91	0.72	1	-0.535	-0.0982	0.584	-0.505	-0.169
CCTAGTTGGTCAGGAGGTCATACACCGGATATGA	3.79	4.56	3.35	0.572	4.2	3.23	1.8	2.73
TCTTGTAGATCAGTAGGTTAAGAAAGCTGGCCAA	0.381	-0.0974	-0.231	0.997	0.365	0.204	0.0296	0.104
TCTCGGAGGACGCGAAGGTCAGAGCTTTCCAGAG	3.03	2.26	2.1	0.401	1.67	1.84	0.0235	0.488
ATCTCTATGTAAAAGTTCAGTGAATCCCGAGGAT	2.26	1.61	1.8	1.05	1.11	0.505	0.00559	1.6
CGATCTAGGTCATTGACAGGACAGTGAATAGTAA	2.8	4.48	4.41	2.67	2.41	3.11	1.21	1.49
TCATATAGGTTATACAGGTGAAAGTCGGCATCTA	1.48	1.73	1.29	2.09	2.2	1.92	0.477	0.534
TCGAGTAGGTTAGTCGGGGTATTCAGCCAACATA	-0.161	-0.227	-0.435	0.0822	-0.0938	1.71	-0.175	-0.161
ACAGACAGGTGATGAGGGTAACTCAGGCTATCAT	0.681	0.294	0.502	-0.49	0.588	2.72	0.561	-0.088
GCTTACTGGTCAAAGGTTATAGCATGAATAGAAT	1.78	3.91	1.68	0.714	4.35	1.87	-0.137	0.435
CCTTACGGGTCACGAGGTGATAGCACGACGAGCG	3.52	5.58	5.46	1.66	6.44	3.48	0.888	1.15
TCTTGTAGATCACCAGGTTAAGAAAGCTGGCCAA	0.501	0.343	-0.0575	1.03	1.06	1.06	0.422	0.245
